# Results from PubChem BioAssay (NCATS).
# Unmarked numbers belong to inactive results. Results filed as inconclusive are left out. Calls of active or inactive are those of the source. Calls come from the whole dose curve; as a rule, active = well fitted curve in the direction sought with a large enough effect; inconclusive = small, poorly fitted or top-dose-only effect, or another doubt; inactive = no such curve, though single readings can be large; an effect the other way counts as inactive or inconclusive.
# Key:
# [1] = Confirmation and Secondary Assay for Modulators of Hemoglobin Beta Chain Splicing at IVS2 654 locus (AID 910);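 note: per-well total GFP intensity by laser scanning cytometry after 2-day treatment; % of control where 0% means no effect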
# In short: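 HeLa cells stably carrying EGFP interrupted by mutant beta-globin IVS2-654 intron (CMV-driven) were treated with compound for 2 days at 37C; corrected splicing was scored as total peak GFP intensity per well (488 nm excitation, 500-520 nm emission).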
# [2] = Confirmation and Secondary Assay for Modulators of Hemoglobin Beta Chain Splicing at IVS2 705 locus (AID 930);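 note: HeLa cells stably expressing the EGFP-705 splicing reporter; GFP fluorescence per well restored by corrected splicing of the IVS2-705 intron in EGFP; series mostly up to about 46 µM; % of control where 0% means no effect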
# In short: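 Per-well GFP, captured at 1 x 8 µm resolution with 488 nm excitation, served as the read-out for HeLa EGFP-705 cells incubated 2 days with test compound versus DMSO.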
# [3] = Cell Viability - LYMP2-001 (AID 921);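 note: series mostly up to about 92 µM; cells exposed to compound for 24 h at 37 °C; 0% = DMSO only and full inhibition = tetraoctylammonium bromide control wells; nearly all actives have a fitted effect of over 70% in size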
# In short: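 Steps: seed 2500 lymphoblastoid cells/well; 5 hr, 37 C; add compound; 24 hr, 37 C; CellTiter-Glo reagent, 30 min room temperature; read luminescence. Concentration-response modeled by Hill equation for AC50.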
# [4] = MultiTox-Fluor Cytotoxicity Assay - LYMP1-001 - Dead Cells (AID 946)
# In short: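 Cytotoxicity as increased dead-cell protease fluorescence (bis-AAF-R110, 485/520 nm), read 60 min after MultiTox-Fluor reagent. Human lymphoblastoid line exposed 16 h; Hill-fitted AC50, with DMSO as 0% and 15 uM tetraoctylammonium bromide as 100%.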
# [5] = MultiTox-Fluor Cytotoxicity Assay - LYMP1-001 - Live Cells (AID 947);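 note: 0% = DMSO only and full inhibition = tetraoctylammonium bromide control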
# [6] = target: Cytochrome P450 2C19 (Homo sapiens) (UniProt P33261); experiment: qHTS Assay for Inhibitors and Substrates of Cytochrome P450 2C19 (AID 899); note: % is set by controls: 0 for no effect and ±100 for the full control effect; nearly all actives have a fitted effect of over 60% in size
# In short: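 In 50mM KPO4, the reaction held 5nM enzyme and KM-level (10uM) Luciferin-H EGE; it ran 60 min at 37C after NADPH regeneration and a 10 min compound preincubation. Luminescence values were scaled to 57uM ketoconazole as complete inhibition.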
# [7] = target: Pyruvate kinase (Leishmania mexicana) (UniProt Q27686); experiment: qHTS Validation Assay for Inhibitors of Leishmania Mexicana Pyruvate Kinase (AID 945);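 note: 0% = DMSO only neutral control wells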
# In short: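 An endpoint luciferase assay: 0.2 nM LmPYK E451W turns over 0.5 mM PEP with 0.1 mM ADP for 1 h at room temperature, pH 7.2, before PKLight addition. Values are normalized to DMSO-only wells.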
# [8] = qHTS Assay for Identification of Small Molecule Agonists for Thrombopoietin (TPO) Signaling Pathway (AID 917); note: % is set by controls: 0 for no effect and ±100 for the full control effect
# In short: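 Luminescence from a Glycoprotein IIb promoter–driven luciferase reporter served as read-out in murine Ba/F3 cells carrying the human TPO receptor. Cells, deprived of IL-3 overnight, received compounds with 26 pM TPO and were incubated 24 hrs at 37 C.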
# [9] = target: Muscarinic acetylcholine receptor M1 (Rattus norvegicus) (UniProt P08482); experiment: qHTS Assay for Antagonists of Acetylcholine Muscarinic M1 Receptor: Kinetic Measurement of Intracellular Calcium Response (AID 943);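 note: Fluo-4 calcium signal as peak divided by basal fluorescence over 4 min; series mostly up to about 35 µM; nearly all actives have a fitted effect of over 75% in size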
# In short: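 CHO cells stably expressing rat M1 were loaded with no-wash Fluo-4 dye for 1 h at 37C, pre-incubated 10 min with compound, then challenged with EC80 carbachol (100 nM final); kinetic calcium read 4 min, peak/basal ratio.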
# [10] = target: Muscarinic acetylcholine receptor M1 (Rattus norvegicus) (UniProt P08482); experiment: qHTS Assay for Antagonists of Acetylcholine Muscarinic M1 Receptor: Measurement of IP-One Response (AID 944); note: nearly all actives have a fitted effect of over 75% in size
# In short: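 CHO cells expressing rat M1 receptor, recovered overnight, were pre-incubated 10 min with compound, then stimulated 30 min with carbachol at EC80 (200 nM) in LiCl-containing buffer, pH 7.4. IP1 accumulation was read by HTRF (620/665 nm).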
# Chain of Muscarinic acetylcholine receptor M1 (Rattus norvegicus) (P08482 whole entry, looked up): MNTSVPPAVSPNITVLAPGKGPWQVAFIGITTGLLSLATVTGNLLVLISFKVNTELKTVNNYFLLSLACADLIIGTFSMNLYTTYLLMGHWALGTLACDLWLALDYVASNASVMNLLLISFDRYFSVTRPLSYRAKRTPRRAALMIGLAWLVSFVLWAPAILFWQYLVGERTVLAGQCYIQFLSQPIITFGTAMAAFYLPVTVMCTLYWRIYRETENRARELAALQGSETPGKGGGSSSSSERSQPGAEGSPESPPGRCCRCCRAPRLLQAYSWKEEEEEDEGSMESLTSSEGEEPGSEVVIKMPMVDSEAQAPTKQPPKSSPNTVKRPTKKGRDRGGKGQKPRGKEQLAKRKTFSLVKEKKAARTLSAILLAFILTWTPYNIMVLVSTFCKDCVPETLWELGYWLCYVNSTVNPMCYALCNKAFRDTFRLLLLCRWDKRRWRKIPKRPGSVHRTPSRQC
# Chain of Pyruvate kinase (Leishmania mexicana) (Q27686 2-499 E452W): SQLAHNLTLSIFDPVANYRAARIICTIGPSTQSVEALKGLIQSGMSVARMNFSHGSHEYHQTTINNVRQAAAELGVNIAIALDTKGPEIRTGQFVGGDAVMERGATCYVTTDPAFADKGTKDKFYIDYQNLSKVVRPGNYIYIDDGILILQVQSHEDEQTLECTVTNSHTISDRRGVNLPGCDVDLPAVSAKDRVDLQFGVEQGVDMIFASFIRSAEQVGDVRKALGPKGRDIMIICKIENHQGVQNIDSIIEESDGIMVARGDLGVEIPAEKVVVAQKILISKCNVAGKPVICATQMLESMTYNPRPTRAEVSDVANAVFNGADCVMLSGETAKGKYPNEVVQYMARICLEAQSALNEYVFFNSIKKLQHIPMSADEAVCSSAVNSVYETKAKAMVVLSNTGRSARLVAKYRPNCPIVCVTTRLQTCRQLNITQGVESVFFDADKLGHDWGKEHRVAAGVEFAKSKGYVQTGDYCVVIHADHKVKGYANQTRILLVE
# Chain of Cytochrome P450 2C19 (Homo sapiens) (P33261 whole entry, looked up): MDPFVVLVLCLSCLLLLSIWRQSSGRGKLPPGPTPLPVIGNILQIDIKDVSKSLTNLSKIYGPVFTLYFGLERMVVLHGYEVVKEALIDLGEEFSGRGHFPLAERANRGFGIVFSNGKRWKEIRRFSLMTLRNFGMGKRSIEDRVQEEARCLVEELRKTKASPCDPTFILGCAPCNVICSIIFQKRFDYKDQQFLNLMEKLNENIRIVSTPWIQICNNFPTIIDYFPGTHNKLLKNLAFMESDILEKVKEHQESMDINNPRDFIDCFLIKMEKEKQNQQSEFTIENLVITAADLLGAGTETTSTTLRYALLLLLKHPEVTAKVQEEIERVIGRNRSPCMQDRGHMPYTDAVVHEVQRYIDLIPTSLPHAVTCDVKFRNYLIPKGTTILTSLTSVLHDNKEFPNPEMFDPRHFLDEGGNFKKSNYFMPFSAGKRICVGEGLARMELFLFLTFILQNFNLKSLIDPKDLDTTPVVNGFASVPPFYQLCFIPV
smiles,measurement,setting,value
CCCCCCCCCCCCCCCC(=O)OC/C=C(C)/C=C/C=C(C)/C=C/C1=C(C)CCCC1(C)C,outcome,[1],inactive
same,outcome,[2],inactive
CCCCCCCCCC(=O)O,outcome,[3],inactive
same,outcome,[4],inactive
same,outcome,[5],inactive
O=C(O)c1cc2ccccc2c(Cc2c(O)c(C(=O)O)cc3ccccc23)c1O,"activity, negative = inhibition",[6],1.36% [at 11.4 µM]
COC1=CC(=O)C[C@@H](C)[C@@]12Oc1c(Cl)c(OC)cc(OC)c1C2=O,outcome,[6],inactive
CN(C)Cc1ccccc1,outcome,[3],inactive
same,outcome,[4],inactive
same,outcome,[5],inactive
COC(C)=O,outcome,[3],inactive
same,outcome,[4],inactive
same,outcome,[5],inactive
C=Cc1ccccc1,outcome,[3],inactive
same,outcome,[4],inactive
same,outcome,[5],inactive
C1CNCCN1,outcome,[1],inactive
same,outcome,[2],inactive
CN[C@H]1CC[C@@H](c2ccc(Cl)c(Cl)c2)c2ccccc21,outcome,[7],inactive
NCCCC(=O)O,outcome,[6],inactive
same,outcome,[1],inactive
same,outcome,[8],inactive
same,outcome,[2],inactive
same,outcome,[9],inactive
same,outcome,[10],inactive
same,outcome,[7],inactive
O=C(O)CC(O)(CC(=O)O)C(=O)O,outcome,[1],inactive
same,outcome,[3],inactive
same,outcome,[2],inactive
same,outcome,[4],inactive
same,outcome,[5],inactive
Cc1ccc(OC[C@H](O)[C@H](C)NC(C)C)c2c1CCC2,outcome,[8],inactive
same,outcome,[9],inactive
same,outcome,[10],inactive
same,outcome,[7],inactive
